The list is not random: actives were taken first. Their share in the collection is about 8%.
HT1080-NT tox = kills 2HG-producing HT-1080-NT fibrosarcoma cells. Potency, µM (titrated, usually from 46.1 µM), hits mostly cytotoxic. HT-1080-NT fibrosarcoma viability, CellTiter-Glo ATP luminescence, 48 h. 360,000 tested, 1.6% active;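 note: NT is the 2HG producing partner of a matched IDH1 knockdown line; nearly all actives have a fitted effect of over 55% in size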
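Viability of the 2HG-overproducing fibrosarcoma line after 48 hours of compound exposure at 37 degrees C was determined by luminescence with CellTiter-Glo, and concentration-effect curves were then fitted and categorized.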
KB-3-1 cytotox = kills parental KB-3-1 adenocarcinoma cells; KB-3-1 viability, CellTiter-Glo ATP luminescence, 72 h; Potency, µM (doses to about 46.1 µM), usual class: cytotoxic; 400,000 tested, 1.4% active; AID 1347075; note: nearly all actives have a fitted effect of over 60% in size
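Parental KB-3-1 viability, qHTS format: 72 h compound exposure, 37 °C; CellTiter-Glo; media-only wells and DMSO plates as controls; concentration-effect fits on corrected data.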
MCF10A rereplic = DNA re-replication induction in MCF 10a cells. 350,000 tested, 2.9% active. Potency, µM (top dose mostly 46.1 µM), most hits filed as activators. MCF 10A DNA re-replication, Hoechst nuclear intensity, 48 h; note: nearly all actives have a fitted effect of over 50% in size
SW480 rerep = inducers of DNA re-replication in SW480 colon cancer cells; Potency, µM (doses to about 46.1 µM), actives largely listed as activators; SW480 DNA re-replication, Hoechst DNA content imaging, 48 h; 340,000 tested, 1.8% active; note: nearly all actives have a fitted effect of over 55% in size
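SW480 cells exposed to compounds for 48 hr at 37 C, 5% CO2, then Hoechst-stained 40 min. Nuclear DNA content imaged by fluorescence scanning (405 nm excitation, 500-530 nm emission); re-replication scored as increased high-intensity nuclei.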
KB-V1 MDR tox = KB-V1 MDR subline cytotoxicity; KB-V1 MDR cells viability, CellTiter-Glo, 72 h; Potency, µM (doses to about 46.1 µM), most hits filed as cytotoxic; 400,000 tested, 3.4% active; note: nearly all actives have a fitted effect of over 60% in size
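Following 72 h at 37 degrees C with compound, KB-V1 cell viability was read by CellTiter-Glo luminescence, medium being phenol-red-free DMEM plus 10% FBS; concentration-response parameters came from normalized, curve-fitted qHTS data.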
HT1080 IDH1KD tx = HT-1080 IDH1 knockdown cell toxicity (counter line) | Potency, µM (highest dose often 46.1 µM), actives largely listed as cytotoxic | HT-1080 IDH1 knockdown viability, ATP luminescence, 48 h | 360,000 tested, 2% active
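Luminescent ATP read-out (CellTiter-Glo, 10 min at room temperature) after 48 h compound exposure at 37 °C gave viability of IDH1-knockdown HT-1080 cells. Activity was normalised to DMSO and cell-free wells, then fitted as concentration-response curves.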
A number is an active result; - = inactive; ? = inconclusive; . = no result given; [ ] = remark or other dose. Calls come from the whole dose curve; as a rule, active = well fitted curve in the direction sought with a large enough effect; inconclusive = small, poorly fitted or top-dose-only effect, or another doubt; inactive = no such curve, though single readings can be large; an effect the other way counts as inactive or inconclusive.

SMILES | HT1080-NT tox | KB-3-1 cytotox | MCF10A rereplic | SW480 rerep | KB-V1 MDR tox | HT1080 IDH1KD tx
O=[N+]([O-])c1cc([N+](=O)[O-])c2cc3ccccc3nc2c1 | 16µM | 3.7µM | ? | ? | - | 4.6µM
COc1cc(NC(=O)c2cccnc2)ccc1NC(=O)c1ccccc1Cl | - | - | - | - | - | -
CC(=O)c1cc(NC(=O)c2ccccc2)c(=O)oc1C | - | - | ? | - | - | ?
Cc1ccc(S(=O)(=O)N(Cc2ccc(Cl)cc2)c2ccccc2C(=O)NCc2ccco2)cc1 | - | - | ? | ? | 18.4µM | -
COc1ccccc1-n1c(Cc2cccs2)n[nH]c1=S | - | - | ? | - | - | -
CC(NC(=O)c1ccc([N+](=O)[O-])cc1Cl)C1CC2CCC1C2 (stereo unspecified) | - | - | - | - | - | -
O=C(NCc1ccccc1F)C(=O)NCC1OCCCN1S(=O)(=O)c1cccs1 (stereo unspecified) | - | ? | - | - | ? | -
CCCCCCNC(=O)C(C#N)c1nc2ccccc2nc1N1CCOCC1 (stereo unspecified) | - | - | - | - | - | -
S=c1nc2[nH]c3ccccc3c2n[nH]1 | - | - | - | - | - | -
COc1cccc(CNC(=O)C2CCN(S(=O)(=O)c3ccccc3)CC2)c1 | - | - | - | - | 20.6µM | -
Fc1ccc2c(c1)C1OCCCC1C(c1ccccc1)N2 (stereo unspecified) | ? | - | 6.5µM | ? | - | ?
Cc1ccc2c(c1C)-c1c(ccc(C)c1C)C(=O)C2=O | 5.8µM | 3.3µM | 4.1µM | 3.3µM | 0.65µM | 10µM
O=C(COC(=O)/C=C/c1cccc(C(F)(F)F)c1)NCCN1C(=O)CSC1=O | - | . | 25.9µM | - | . | -
O=C(O)C1Sc2[nH]c(=O)sc2C2c3cc(Cl)ccc3OC(=O)C12 (stereo unspecified) | - | - | -[0.0737 µM] | - | - | -
COc1ccc(OC)c(NC(=O)CSc2nccn2Cc2ccco2)c1 | - | - | - | - | - | -
Cc1ccc(NC(=S)NNC(=O)c2ccc(N3CCOCC3)c([N+](=O)[O-])c2)cc1Cl | - | ? | ? | ? | 16µM | -
Cc1ccc(CNC(=O)C2CCCN2C(=O)Nc2ccccc2)cc1 (stereo unspecified) | - | - | 0.651µM | - | - | -
O=C(c1ccc(Oc2ccc([N+](=O)[O-])cc2)cc1)N1CCCCCC1 | - | ? | - | - | - | ?
COc1ccc(C(=O)Nn2c(SCC(=O)NC3CCCCC3)nc3ccccc3c2=O)cc1 | ? | - | - | - | 18.4µM | -
C=C1CCN([C@@H](CC(C)C)C(=O)NCc2ccc(OC)cc2)S(=O)(=O)c2ccccc21 | - | - | - | - | ? | -
CCOC(=O)N1CCN(C(=O)c2ccc3c(c2)N(C)C(=O)/C(=C\c2ccc(OCC)c(OC)c2)S3)CC1 | - | ? | ? | 10µM | - | ?
COc1ccc(C(=O)Nc2cc3c(cc2Cl)OCCCO3)cc1 | - | - | - | - | - | -
O=C(N/N=C/C=C/c1ccco1)c1ccccc1Cl | - | - | ? | - | - | -
Cc1ccccc1N(CC(=O)Nc1ccccc1C(=O)NCc1ccco1)S(=O)(=O)c1ccccc1 | ? | 23.1µM | ? | ? | - | 20.6µM
NC(=O)c1nnn(Cc2cc(Cl)c(C(=O)c3ccc(Cl)cc3)c(Cl)c2)c1N | 9.2µM | ? | . | . | 8.2µM | 4.1µM
SMILES | HT1080-NT tox | KB-3-1 cytotox | MCF10A rereplic | SW480 rerep | KB-V1 MDR tox | HT1080 IDH1KD tx
Cc1nn(-c2ccccc2)c2c1N(CCCC(=O)NCc1ccccc1)C(=O)CS2 | . | ? | . | . | 16.4µM | .
CC(=O)Nc1c(O)cc(Br)c2nonc12 | . | - | . | . | ? | .
Cc1nn(-c2ccccc2)c(C)c1C(=O)OCC(=O)c1c(N)n(CC(C)C)c(=O)n(C)c1=O | - | ? | - | - | - | -
Cc1ccccc1CSCc1nc2ccccc2[nH]1 | - | - | - | - | ? | -
CC(=O)NC(c1ccc(Cl)cc1)c1ccc2cccnc2c1O (stereo unspecified) | ? | - | - | - | ? | ?
Clc1ccccc1CN(Cc1ccccc1)C(c1cccs1)c1nnnn1C1CCCC1 (stereo unspecified) | - | ? | - | -[9.22 µM] | ? | -
CCOc1cc(/C=C2/C(=O)ON=C2C)ccc1OCc1ccccc1 | - | - | ? | ? | - | -
CC(O)(c1cccnc1)c1nc(-c2cc(F)cc(F)c2)cs1 (stereo unspecified) | - | - | . | . | - | -
COc1ccc(-c2ccc(CN3C(C(C)C)C(=O)N(Cc4cn(CCC5OCCO5)nn4)CCS3(=O)=O)cc2)cc1OC (stereo unspecified) | - | - | . | . | - | -
Cc1ccc(Cn2cc(CN3CC(N4CCCCC4)CS3(=O)=O)nn2)cc1 (stereo unspecified) | - | - | . | . | ? | -
COc1ccc(C(C)(O)c2nc(-c3cccc(O)c3)cs2)cc1 (stereo unspecified) | ? | ? | . | . | - | 8.2µM
Cc1cc(N2C(=O)C(O)=C(C(=O)c3ccc(C)o3)C2c2cccc(Oc3ccccc3)c2)no1 (stereo unspecified) | - | - | 26µM | ? | - | -
CN1/C(=N\O)c2cccc3cccc1c23 | - | ? | 18.4µM | - | ? | -
Cc1ccc2c(c1)c1c(n2CC(O)Cn2nc(C)c(Br)c2C)CCCC1 (stereo unspecified) | ? | ? | 23.1µM | - | 20.6µM | ?
Cc1nn(CCC(=O)NNC(=S)Nc2ccccc2)c(C)c1Br | ? | - | ? | ? | - | -
CCc1cc2c3c(c1)C1(C(=O)N3C(C)(C)C=C2C)C(C#N)=C(N)Oc2[nH]c(=O)[nH]c(=O)c21 (stereo unspecified) | 23.1µM | ? | ? | 4.11µM | ? | 16.4µM
COc1ccc2nc(C)cc(Sc3nc4ccccc4s3)c2c1 | 10µM | ? | 16µM | ? | 18µM | 23µM
CCOc1ccc(CCN2C(=S)N([C@@H](CC(C)C)CN3CCC[C@@H]3CN3C(=S)NC[C@@H]3CC(C)C)C[C@@H]2Cc2ccc(O)cc2)cc1 | 23µM | ? | . | . | - | 16µM
O=C(Nc1cnc2ccccc2c1)c1cccnc1 | - | ? | - | - | - | ?
COc1ccc(/C(C)=N\NC(=O)C(c2ccncc2)N2CCOCC2)cc1 (stereo unspecified) | - | - | - | ? | - | -
c1cc(Nc2cccc3nccnc23)c2nccnc2c1 | - | ? | - | 8.2µM | ? | -
COc1ccccc1Nc1cc(C(=O)NC2CCC(C)CC2)c2ccccc2n1 (stereo unspecified) | . | - | . | . | - | .
COc1ccc(NC(=O)CSc2nnc3c4c(nc(-c5ccccc5)n23)CC(C)(C)OC4)cc1 | - | - | - | ? | 2.91µM | -
Cc1nc(N)sc1C(=O)NN | - | - | - | - | - | -
CCOC(=O)c1ccccc1NC(=O)COC(=O)c1ccc(C)c(S(=O)(=O)N2CCOCC2)c1 | - | - | - | - | - | -
COc1ccc(-c2ccc(=O)[nH]n2)cc1 | - | - | - | - | 1.84µM | -
CC(NC(=O)CSc1n[nH]c(N)n1)c1ccccc1 (stereo unspecified) | - | - | - | - | ? | -

Screens deposited in PubChem BioAssay by National Center for Advancing Translational Sciences (NCATS).
